Bioassay records: PubChem BioAssay, The Scripps Research Institute Molecular Screening Center
This is a sample that favours compounds with a hit; in the whole collection about 0.9% have one here.
SRC3 TRFRET art: TR-FRET detection interference compounds, artefact control for PPARgamma SRC-3 recruitment agonists, biochemical, TR-FRET ratio | 0.39% of 99,000 active | TR-FRET artefact counter-screen, PPARgamma/SRC-3 format; stronger effect = higher value | TR-FRET ratio at 8 µM | AID 1048, 2008
SRC1 TRFRET art: TR-FRET detection interference compounds, primary screen, artefact control for PPARgamma SRC-1 recruitment agonists, biochemical, TR-FRET emission ratio; TR-FRET detection artefact counter-screen; stronger effect = higher value; TR-FRET ratio at 8 µM; 0.34% of 99,000 active; AID 1051, 2008; in the data active = TR-FRET ratio above about 2300
PPARg SRC2 recr: agonists of PPARg-SRC-2 recruitment, primary screen, biochemical, HTS; PPARgamma LBD-SRC-2 recruitment; activation, % at 8 µM; Peroxisome proliferator-activated receptor gamma (Homo sapiens), P37231; 0.34% of 200,000 active; in the data active = activation above about 22%
Target sequence (P37231 whole entry, looked up, the tested form may be a part): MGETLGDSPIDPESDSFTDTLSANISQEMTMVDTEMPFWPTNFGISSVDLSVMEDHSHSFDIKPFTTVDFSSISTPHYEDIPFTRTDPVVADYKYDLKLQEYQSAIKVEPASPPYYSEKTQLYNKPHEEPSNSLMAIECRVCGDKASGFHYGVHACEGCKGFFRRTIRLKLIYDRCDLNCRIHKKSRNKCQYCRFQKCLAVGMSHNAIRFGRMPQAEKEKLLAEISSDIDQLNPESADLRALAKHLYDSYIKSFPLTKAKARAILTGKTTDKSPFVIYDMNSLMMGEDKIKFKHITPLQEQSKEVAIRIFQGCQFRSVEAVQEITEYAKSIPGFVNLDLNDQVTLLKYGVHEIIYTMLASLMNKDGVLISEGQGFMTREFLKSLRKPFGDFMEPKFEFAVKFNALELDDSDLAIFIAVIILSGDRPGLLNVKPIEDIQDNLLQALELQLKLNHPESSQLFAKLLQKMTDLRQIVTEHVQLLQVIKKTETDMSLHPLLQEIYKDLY
TR-FRET SRC-2 ct: TR-FRET signal artefacts, primary screen, artefact control for PPARgamma SRC-2 agonist project, biochemical | TR-FRET ratio at 8 µM | TR-FRET artefact counter-screen; stronger effect = higher value | 0.4% of 200,000 active
PPARg SRC1 recr: PPARgamma agonists recruiting SRC-1 coactivator, primary screen, biochemical | Peroxisome proliferator-activated receptor gamma (Homo sapiens), P37231 | activation, % at 8 µM | PPARgamma-SRC-1 coactivator recruitment biochemical assay | 0.41% of 200,000 active | AID 631, 2007; in the data active = activation above about 19%
PPARg SRC-3 ag: PPARgamma agonists recruiting SRC-3 coactivator, primary screen, biochemical | Peroxisome proliferator-activated receptor gamma (Homo sapiens), P37231 | biochemical PPARgamma/SRC-3 coactivator recruitment assay | activation, % at 8 µM | 0.26% of 200,000 active | AID 731, 2007; in the data active = activation above about 23%
Hits are given with their value; . = inactive; / = no result shown. Cut-off read from the data, not from the text of the source, unless noted: active = TR-FRET ratio above about 2000; inactive = the rest.

SMILES	SRC3 TRFRET art	SRC1 TRFRET art	PPARg SRC2 recr	TR-FRET SRC-2 ct	PPARg SRC1 recr	PPARg SRC-3 ag
O=C(NN1CCCCC1)c1ccc(COc2ccc(Cl)cc2)cc1	.	.	.	.	.	.
Cc1cc2cc(CNC(=O)c3ccc(S(=O)(=O)N(C)C)cc3)ccc2n1C	/	/	.	2108	.	.
O=C(NC1=NCCS1)C1CC(=O)N(c2ccc(Cl)cc2)C1 (stereo not drawn)	.	.	.	.	.	.
CN(C)c1ccc(/C=C/c2cc[n+](C)cc2)cc1	/	/	.	.	.	.
CCOCCCn1c(=N)c(C(=O)Nc2cc(C)on2)cc2c(=O)n3ccccc3nc21	/	/	.	.	.	.
CCc1nn(CC(=O)NCCCN(CC)Cc2ccccc2)c(=O)c2cc3sccc3n12	/	/	.	2044	.	.
O=C(c1ccco1)N1CCN(Cc2cccc([N+](=O)[O-])c2)CC1	.	.	.	.	.	.
CCOc1ccc(/C=N/n2cc(-c3ccccc3)[nH]c2=S)cc1	.	.	.	.	24	.
COc1ccc(C2CC(=O)c3c([nH]c(C(=O)OC(C)C)c3C)C2)cc1OC (stereo not drawn)	3447	.	.	.	.	32
CC1(C)CC(=O)C(N=Nc2ccc(OC(F)F)cc2)=C(O)C1	.	.	.	.	.	.
O=c1/c(=C/c2ccc(O)c([N+](=O)[O-])c2)sc2nc3ccccc3n12	.	.	.	.	.	.
COC(=O)c1c(NC(=S)Nc2ccc(C(=O)N3CCOCC3)cc2)sc2c1CCC2	2231	.	.	.	.	.
Cn1ccnc1C1CCCCN1Cc1nc(-c2ccc3c(c2)OCO3)no1 (stereo not drawn)	.	3563	.	.	38	.
CSc1nc(SCC(=O)NCc2ccco2)c2c3c(sc2n1)COC(C)(C)C3	.	.	.	.	.	.
COc1ccccc1-c1cc(-c2ccccc2)nc(SC(C(N)=O)c2ccccc2)c1C#N (stereo not drawn)	/	/	.	3201	.	.
CCOC(=O)C1CCN(C(=O)CSc2ccccc2Cl)CC1	.	.	.	.	21	.
O=C(Nc1nc(-c2ccc(S(=O)(=O)N3CCOCC3)cc2)cs1)c1ccccc1	/	/	.	2397	.	.
COc1ccc(C2CC(c3ccc4ccccc4c3)=NN2C(=O)CSc2ncccn2)cc1 (stereo not drawn)	2117	.	.	.	.	.
COc1ccc(C(=O)Nc2cc(C)c3c(=O)oc4ccccc4c3n2)cc1	/	/	.	.	23.7	.
COC(=O)c1ccc(NC(=S)NCCCn2ccnc2)cc1	.	.	.	.	.	.
S=c1[nH]nc(-c2cccnc2)o1	/	/	.	.	.	.
COc1ccc(C(=O)COC(=O)CNS(=O)(=O)c2ccc(C)cc2)cc1	.	.	.	.	.	.
COc1cc(C(=O)NCCCNc2ccc([N+](=O)[O-])cc2)cc(OC)c1OC	.	.	.	.	.	.
COc1ccc(NC(=O)COC(=O)c2ccc(F)cc2F)cc1	.	.	.	1971	.	.
CCC(Sc1nc2ccccc2s1)C(=O)Nc1cc(C)on1 (stereo not drawn)	/	/	.	.	.	.
SMILES	SRC3 TRFRET art	SRC1 TRFRET art	PPARg SRC2 recr	TR-FRET SRC-2 ct	PPARg SRC1 recr	PPARg SRC-3 ag
CCOCCCNS(=O)(=O)c1ccc(NC(=O)C2CC(=O)N(c3ccc(C)cc3)C2)cc1 (stereo not drawn)	.	.	.	.	.	.
Cc1cs/c(=N/C(=S)Nc2ccccc2)n1C	.	.	.	.	.	.
Cc1cc(SC(C)C(=O)O)nc2ccccc12 (stereo not drawn)	.	.	.	.	.	.
Cc1ccc(C(=O)c2cnc3cc4c(cc3c2S(=O)(=O)c2ccccc2)OCCO4)cc1	2485	.	.	.	.	.
CCc1nnc(NC(=O)CSc2nnc(-c3ccccc3NC(=O)c3ccccc3)o2)s1	/	/	.	.	.	.
CCc1ccc2nc(N3C(=O)C(O)=C(C(=O)c4ccco4)C3c3cccs3)sc2c1 (stereo not drawn)	/	/	36	2282	29	28
N#Cc1c2c(c(-c3ccccc3Cl)[nH]c1=S)CCCC2	2745	3189	43.7	2762	40.4	.
Brc1ccc(C=Nc2ccc(Nc3ccccc3)cc2)s1	.	.	29	.	.	.
Cn1c(SCC(=O)c2ccc3c(c2)Cc2ccccc2-3)nnc1-c1cccc(N)c1	.	.	.	.	.	.
COc1ccc(/C=C\C(=O)NCc2ccc3c(c2)cc(C)n3C)cc1OC	2112	.	.	.	.	.
CCN(CC)c1ccc(/C=c2\sc3nc4ccccc4n3c2=O)c(O)c1	4506	5472	.	3056	.	.
COc1ccc(NC(=O)NCc2ccc3c(c2)OCO3)cc1	.	.	.	.	.	.
Cc1nc(N2CCN(S(=O)(=O)c3ccccc3C#N)CC2)c2c(-c3cccs3)csc2n1	2725	.	.	.	.	.
Cc1ccc(Cn2cc(/C=N/NC(=O)Cc3nnc(NC(=O)c4ccc(C)cc4)s3)c3ccccc32)cc1	.	.	.	.	.	.
CC(=O)c1sc(NC(=O)c2ccc(C(C)(C)C)cc2)nc1C	2151	.	.	1990	.	.
CC(C)Cc1nc(Cl)c(C#N)c2c1CCCC2	2298	.	.	.	.	.
Cc1ccc(S(=O)(=O)N2CCCCC2)cc1NC(=O)CSc1ncnc2ccccc12	.	.	.	.	.	.
COc1cccc(C(=O)NCc2ccc3c(c2)cc(C)n3C)c1	2355	2604	.	2069	.	.
N#CC1=C2SCN(c3ccccc3)CN2C(=O)CC1c1c(Cl)cccc1Cl (stereo not drawn)	/	/	.	.	.	.
CC(C)(CO)NCC(=O)Nc1cc(C(F)(F)F)cc(NC(=O)CNC(C)(C)CO)c1Cl	.	.	.	.	.	.
Cc1cc2nc(-c3ccc(SCc4ccc(C#N)cc4)nc3)[nH]c2cc1C	/	/	.	2209	.	.
Cc1ccc(OC(=O)c2cccc(C(=O)Oc3ccc(C)cn3)n2)nc1	/	/	.	.	.	.
Cc1nc(N2CCCCC2)c2c(-c3cccs3)csc2n1	.	.	.	.	.	.
Nc1nc2n(n1)C(=O)CC(c1ccccc1)N2 (stereo not drawn)	.	.	.	.	.	.
Cc1cc(C)c2c(c1)NC(c1cc3c(cc1Br)OCO3)C1CC=CC21 (stereo not drawn)	.	3042	.	.	44.9	.
CC(=O)Nc1nc(C)c(C(C)=O)s1	/	/	.	.	.	.
COc1ccccc1C(=O)NC(=S)/C=C1/N(C)c2ccccc2C1(C)C	.	2384	.	.	.	.
